Measured values as given in PubChem BioAssay AID623992 (NMMLSC, 2012).
Measured potencies and affinities stand elsewhere. Active and inactive are the calls of the source.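 The calls were made as follows: active = compounds whose fitted half-maximal effective concentration for blocking dye efflux is below 100 µM; inactive = the rest.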

Each molecule was assayed against Benomyl/methotrexate resistance protein (Candida albicans) (UniProt P28873) (assay: CaMdr1 efflux pump inhibitor potency, dose response, singleplex, Cherry Pick2 set (AID 623992)). Details: S. cerevisiae AD/CaMDR1, Nile Red efflux, flow cytometry; series mostly up to 100 µM.
Sequence of Benomyl/methotrexate resistance protein (Candida albicans) (P28873 whole entry, looked up): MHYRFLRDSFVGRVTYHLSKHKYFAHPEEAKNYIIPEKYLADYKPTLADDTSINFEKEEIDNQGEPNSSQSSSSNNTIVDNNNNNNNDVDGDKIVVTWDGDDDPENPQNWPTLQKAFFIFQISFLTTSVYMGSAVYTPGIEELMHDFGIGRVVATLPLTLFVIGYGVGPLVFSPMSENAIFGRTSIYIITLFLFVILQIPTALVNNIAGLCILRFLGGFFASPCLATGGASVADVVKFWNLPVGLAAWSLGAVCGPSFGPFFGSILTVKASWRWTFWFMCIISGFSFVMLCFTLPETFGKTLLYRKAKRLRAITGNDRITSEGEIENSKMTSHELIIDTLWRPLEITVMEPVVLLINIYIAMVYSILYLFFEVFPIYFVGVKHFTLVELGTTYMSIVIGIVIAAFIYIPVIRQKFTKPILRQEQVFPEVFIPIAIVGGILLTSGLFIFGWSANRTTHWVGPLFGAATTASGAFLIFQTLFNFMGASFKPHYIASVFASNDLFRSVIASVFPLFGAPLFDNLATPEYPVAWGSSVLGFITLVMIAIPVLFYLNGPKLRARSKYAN

outcome, inactive:
O=C(c1ccc2c(c1)OCO2)N1CCC2(CC1)Oc1ccc(F)cc1C(=O)C21CC(c2ccc(Cl)cc2)=NO1 (stereo not drawn)
COc1ccc(C(=O)NC2CC(C)(C)Cc3c2cnn3-c2ccccc2)c(OC)c1 (stereo not drawn)
O=C(CSc1nnc(Cc2cccs2)n1Cc1ccco1)Nc1cccc(Cl)c1
O=C(Nc1ccccc1)C1=C[C@H](c2ccccc2)C[C@H](OCCCCO)O1
COc1ccc(CCOC(=O)c2ccc(N)c([N+](=O)[O-])c2)cc1
COc1cc(OC)c2ccc(=O)oc2c1C(CCN1CCCC(C)C1)c1ccc(N(C)C)cc1 (stereo not drawn)
COc1ccc(CNC(=O)C(C#N)c2nc3ccccc3nc2N2CCN(C)CC2)cc1 (stereo not drawn)
COc1ccc(O)c(C(=O)c2cnc3c(c2)CN(C)C(=O)N3)c1
NC1=NC[C@H](Cc2ccc(O)cc2)N1CCc1cc(C(F)(F)F)cc(C(F)(F)F)c1
Cc1cc(C)c2sc(N(CCCN(C)C)C(=O)c3ccc(Br)s3)nc2c1
COc1cccc(-c2sc3ccc(OC)cc3c2-c2ccc(OCCN3CCOCC3)cc2)c1
COc1ccc(-c2c[n+](CC(=O)N3c4ccccc4Sc4ccccc43)c3n2CCC3)cc1
CCO[C@@H]1OC(C(=O)Nc2ccccc2)=C[C@H](c2ccccc2)[C@H]1CCCO
